Consider 49 compounds from ChEMBL document CHEMBL3988442, “University of Dundee, Small-Polar-MMV Screening Library” (2021).

The whole screen tested about 69,000 compounds, of which about 950 (1.4%) showed an effect of 50% or more. The sample holds strong results, similar compounds and a random draw of the others, so the mix is not that of the screen.

This test relates to Mycobacterium tuberculosis. Put plainly: Cornell M. t heat shock assay. Also: in the data most compounds retested in dose-response had high values. Details: dose or concentration left out as unconfirmed. In kind it is functional, organism-based.
`O=C(Nc1c(N2CCCC2)cccc1N1CCCC1)c1cnsn1`: the “Percent Effect” value is on record as 3.548%.

As for `Cc1cc(Cl)ccc1-n1ncc(C(=O)N(C)CCc2ccccn2)c1N`, the “Percent Effect” value was determined as 67.07%.

Take `O=C(CCn1c(=O)oc2ccccc21)NCC(O)c1ccc(F)c(F)c1` (centres undefined): the “Percent Effect” value is listed as 64.78%.

Regarding `CCOc1cc(CN(C)CC(=O)O)ccc1OC(F)F.Cl`, the “Percent Effect” value amounted to -22.89%.

As for `Fc1ccc(CN2CC[C@H]3O[C@@H](COCC4CCOCC4)CC[C@H]32)cc1.O=C(O)C(F)(F)F`, the “Percent Effect” value stood at -16.61%.

As for `C[S+]([O-])c1nncn1CC(=O)c1ccc(OC(F)F)cc1` (centres undefined), the “Percent Effect” value worked out at 27.46%.

For `Cc1cccc(Nc2cc(C)nc(C3CCN(C(C)C)C3)n2)n1.O=CO` (centres undefined), the “Percent Effect” value is listed as -16.48%.

In the case of `CCN1CCC2(CC1)CC(NCc1cccs1)c1ccccc1O2.O=C(O)C(F)(F)F.O=C(O)C(F)(F)F` (centres undefined), the “Percent Effect” value was -24.55%.

Consider `O=C(O)C(F)(F)F.c1cnc(NC2COC3(CCN(Cc4cc[nH]n4)CC3)C2)nc1` (centres undefined), for which the “Percent Effect” value is on record as -22.6%.

In the case of `CC(C)c1ncc2c(n1)CN(Cc1noc(-c3ccccc3)n1)CC2`, the “Percent Effect” value was found to be 59.47%.

Turning to `CCc1nnc2n1CCN(Cc1ncc(-c3ccc(F)cc3)o1)C2`, the “Percent Effect” value stood at -9.541%.

`Cc1ncccc1NC(=O)[C@@H]1CCO[C@@H]2CCN(c3ccccc3)C[C@@H]21.O=C(O)C(F)(F)F.O=C(O)C(F)(F)F`: the “Percent Effect” value is reported as 12.9%.

On to `Cc1cc(C(=O)N2CCN(c3nc4c(F)cccc4s3)CC2)no1`, for which the “Percent Effect” value is reported as 70.89%.

With `CCc1cnc(CN(C)C2CCN(CCc3ccccn3)C2)o1` (centres undefined), the “Percent Effect” value is recorded as 105.9%.

With `Cc1ncc(CN2CCCN(Cc3noc(C4CC4)n3)CC2)s1`, the “Percent Effect” value was 6.148%.

Take `CCc1nnc2n1CCN(Cc1csc(-c3ccc(C)o3)n1)C2`: the “Percent Effect” value is 49.84%.

Turning to `CCc1nc(C)cc(N2CCN(C(=O)[C@@H]3C[C@@H]4C=C[C@H]3C4)CC2)n1`, the “Percent Effect” value was -1.962%.

For the compound `Oc1cc(C2CCCCN2Cc2ccsc2)nc(-c2ccncc2)n1` (centres undefined), the “Percent Effect” value is recorded as -9.132%.

`COc1cccc(CN2C[C@@H]3COC[C@]3(CNC(=O)C3CC3)C2)c1.O=C(O)C(F)(F)F`: the “Percent Effect” value is 18.07%.

Turning to `O=C(O)C(F)(F)F.O=C(O)C(F)(F)F.O=C(O)C(F)(F)F.O=C1CO[C@@H]2CN(Cc3cccnc3)C[C@H]2N1Cc1ccncc1`, the “Percent Effect” value came out at -18.69%.

Turning to `COCCCNC(=O)CN(C)C(=O)c1ccccc1O`, the “Percent Effect” value is -10.97%.

With `COc1nccnc1-c1cccc(-c2ccn(CC3COCCO3)n2)c1` (centres undefined), the “Percent Effect” value is -10.15%.

For `CCOC1COC2(CCN(c3cccc(C)n3)CC2)C1.O=C(O)C(F)(F)F` (centres undefined), the “Percent Effect” value was -0.3848%.

In the case of `Cc1cnc(NS(=O)(=O)c2cccc(C#N)c2)s1`, the “Percent Effect” value was -32.7%.

`Cn1ncc2c1CN(Cc1ccccc1F)CC2COCC1CC1.O=C(O)C(F)(F)F.O=C(O)C(F)(F)F` (centres undefined): the “Percent Effect” value came out at 103.1%.

On to `N#CCCN(Cc1ccco1)C(=O)c1ccc(OCC2CC2)cc1`, for which the “Percent Effect” value is reported as 14.1%.

With `Cc1nc(CCN)cc(N2CCC(O)(c3ccc(Cl)cc3)CC2)n1`, the “Percent Effect” value is given as -16.16%.

Consider `CCOC1COC2(CCN(Cc3cccc(C#N)c3)CC2)C1.O=C(O)C(F)(F)F` (centres undefined), for which the “Percent Effect” value is -5.189%.

On to `Cc1cc(=O)n(CC(=O)NC(C)C)c(Nc2ccc(F)c(C)c2)n1`, for which the “Percent Effect” value was -7.671%.

Turning to `Cc1nc2ccccc2nc1CN1CCCC1Cn1cccn1` (centres undefined), the “Percent Effect” value turned out to be 61.51%.

Turning to `FC(F)(F)c1ccc2nc([C@H]3CCN(C4CCC4)C3)[nH]c2c1`, the “Percent Effect” value is on record as 17.31%.

For `COCC(=O)N1C[C@@H](OCc2ccncc2)[C@@H]2OCCC[C@@H]21.O=C(O)C(F)(F)F`, the “Percent Effect” value was -15.14%.

`CS(=O)(=O)N1CCC(C(=O)NC(Cc2ccsc2)c2ccccn2)CC1` (centres undefined): the “Percent Effect” value is -2.015%.

In the case of `CC[C@@H]1N(Cc2ccncc2)CCC[C@]12CCC(=O)N2CCOC.O=C(O)C(F)(F)F.O=C(O)C(F)(F)F`, the “Percent Effect” value is -19.31%.

Consider `O=C(N1CCCO1)[C@@]12CCO[C@@H]1CCN(Cc1cccs1)C2.O=C(O)C(F)(F)F`, for which the “Percent Effect” value is on record as -21.11%.

In the case of `Cc1ccccc1C(C)NC(=O)Cc1c(C)nc2cc(=O)[nH]n2c1C` (centres undefined), the “Percent Effect” value is recorded as 33.63%.

Take `CN(C)CCn1c2c(ccc1=O)CC(NCc1cnn(C)c1)CC2.O=C(O)C(F)(F)F.O=C(O)C(F)(F)F` (centres undefined): the “Percent Effect” value is recorded as 21.9%.

In the case of `CC(=O)N1CCN(Cc2nccs2)CC2(CC(=O)N(C)C2)C1.O=C(O)C(F)(F)F` (centres undefined), the “Percent Effect” value came to -21.46%.

For `Cc1csc(CN(C)C2CCN(c3sccc3C#N)C2=O)n1` (centres undefined), the “Percent Effect” value was -26.99%.

For the compound `Cc1ccccc1C(=O)N1C[C@@H]2OCCN(c3ncccn3)[C@@H]2C1.O=C(O)C(F)(F)F`, the “Percent Effect” value is listed as -16.98%.

On to `Cc1cc(NCc2cc(C)oc2C(F)(F)F)n2nc(C)cc2n1`, for which the “Percent Effect” value is reported as 56.47%.

For the compound `CNC(=O)c1ccc(S(=O)(=O)NCCc2ccccn2)cc1`, the “Percent Effect” value is -8.04%.

With `COc1ccnc(CN2CCCC(CCc3ccc(F)cc3)C2)c1OC` (centres undefined), the “Percent Effect” value turned out to be 80.3%.

`Cc1ccc(C(C)N(C)Cc2nc3c(cnn3C)c(=O)[nH]2)s1` (centres undefined): the “Percent Effect” value is given as 59.53%.

Turning to `Cn1cccc1C(=O)N1CC[C@@H]2[C@@H]1CC(=O)N2CCN1CCOCC1.O=C(O)C(F)(F)F`, the “Percent Effect” value was -25.84%.

As for `COc1ccc(C)c(NC(=O)NCc2cccc(N(C)C)n2)c1`, the “Percent Effect” value is given as 29.74%.

With `CC(C)Cn1ccnc1CNC(=O)NC(C)c1nccs1` (centres undefined), the “Percent Effect” value worked out at 55.14%.

In the case of `c1ccc(-c2nc3c(c(NCc4nnc5n4CCC5)n2)CCNC3)cc1`, the “Percent Effect” value came to -1.823%.

For the compound `Nc1ncc(-c2ccc(NC(=O)[C@@H]3CCCCN3)cc2)cn1`, the “Percent Effect” value was -9.095%.
